Source: PubChem BioAssay
FBPA Giardia inh: blocks Giardia fructose-bisphosphate aldolase activity. A8B2U2. actives 0.71% (n = 290,000). Potency, µM (series often up to 59.6 µM), hits mostly inhibitors. purified Giardia FBPA; further: nearly all actives have a fitted effect of over 55% in size
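40 nM FBPA preincubated 10 min at RT with compound (up to 57.5 uM final), then substrate plus GAPDH/TPI/NAD/arsenate coupling and diaphorase/resazurin added. Fluorescence read after 20 min at RT, 525/598 nm.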
SARS PLpro yeast-1: blocks SARS-CoV papain-like protease in a yeast assay. Potency, µM (doses to about 32.9 µM), hits mostly activators. S. cerevisiae expressing SARS-CoV PLpro, growth rescue. actives 0.19% (n = 330,000); calls by dose curve; further: nearly all actives have a fitted effect of over 55% in size
LmPK inhibitor: LmPK (Leishmania mexicana) enzyme inhibition. Potency, µM (doses to about 57.5 µM), actives largely listed as inhibitors. purified LmPK, Kinase-Glo ATP luminescence, 1 h. actives 0.37% (n = 290,000)
Target sequence (Q27686 whole entry, looked up): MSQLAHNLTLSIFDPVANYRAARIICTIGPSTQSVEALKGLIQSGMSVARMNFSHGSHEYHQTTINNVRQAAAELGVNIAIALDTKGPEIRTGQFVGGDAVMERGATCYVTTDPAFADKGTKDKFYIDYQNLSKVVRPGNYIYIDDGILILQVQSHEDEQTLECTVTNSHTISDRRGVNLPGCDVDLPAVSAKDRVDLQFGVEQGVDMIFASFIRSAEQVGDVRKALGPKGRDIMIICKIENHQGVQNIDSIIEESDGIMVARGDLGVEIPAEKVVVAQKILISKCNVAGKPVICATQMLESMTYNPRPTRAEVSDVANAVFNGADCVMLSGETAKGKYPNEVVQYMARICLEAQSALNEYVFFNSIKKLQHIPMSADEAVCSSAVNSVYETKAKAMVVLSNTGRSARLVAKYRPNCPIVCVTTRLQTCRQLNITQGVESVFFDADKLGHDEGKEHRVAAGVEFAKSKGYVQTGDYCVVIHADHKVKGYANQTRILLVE
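0.1 nM LmPK, 0.5 mM PEP, 0.1 mM ADP; 50 mM imidazole pH 7.2, 7 mM MgCl2, 50 mM KCl; 1 h RT. Kinase-Glo luminescence readout, normalized to no-enzyme (full inhibition) and uninhibited wells.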
Tb PYK inh: blocks Trypanosoma brucei pyruvate kinase | Q57TT1 | TbPYK enzyme, Kinase-Glo Plus ATP luminescence, 45 min | Potency, µM (series often up to 76.8 µM), most hits filed as inhibitors | actives 0.12% (n = 410,000) | AID 624173; further: nearly all actives have a fitted effect of over 50% in size
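Assay buffer: 50 mM TEA pH 7.2, 100 mM KCl, 10 mM MgCl2, 0.05% BSA, 0.01% Tween-20. Pyruvate kinase from T. brucei plus substrate met compound, then ADP (130 uM final). Luminescence was read post 45 min RT.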
RE007 growth inh: less growth of the S. pombe RE007 Vpr strain; actives 0.21% (n = 360,000); AID 651644; S. pombe RE007 Vpr strain, BacTiter-Glo ATP luminescence, 24 h; Potency, µM (top dose mostly 92.2 µM), actives largely listed as inhibitors; active means well fitted falling curve with a large enough effect; inconclusive means small, poorly fitted or top-dose-only effect; inactive means no such curve, though single readings can be large or run the other way; further: nearly all actives have a fitted effect of over 50% in size
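Fission yeast RE007 carrying one integrated HIV-1 vpr copy, seeded at OD 0.01 in PMG+AL medium with 23 nL pinned compound. Grown 24 h at 30 degrees; viability read by BacTiter-Glo luminescence after 5 min.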
SARS PLpro yeast-2: Validates SARS-CoV PLpro inhibitor hits in yeast; shares compounds with SARS PLpro yeast-1; yeast expressing SARS-CoV PLpro, growth phenotype rescue; calls only; actives 19% (n = 1,000); AID 652038; call rule not given here
A number is an active result; i = inactive; ? = inconclusive; nt = not tested or not shown; + = active, no number; [ ] = remark or other dose. Hits are enriched below; roughly 1.1% of the tested compounds scored in any of these assays. Unless noted, the call rests on the fitted dose curve; in most records, active means well fitted curve in the direction sought with a large enough effect; inconclusive means small, poorly fitted or top-dose-only effect, or another doubt; inactive means no such curve, though single readings can be large; an effect the other way counts as inactive or inconclusive.

SMILES	FBPA Giardia inh	SARS PLpro yeast-1	LmPK inhibitor	Tb PYK inh	RE007 growth inh	SARS PLpro yeast-2
Cn1nnnc1SCC1=C(C(=O)O)N2C(=O)[C@@H](NC(=O)[C@H](OC=O)c3ccccc3)[C@H]2SC1	nt	nt	nt	i	nt	nt
Cc1ccc2c(c1)N(C(=O)CCC(=O)NC1CCN(Cc3ccccc3)CC1)CC(C)O2 (stereo unspecified)	i	?	i	i	i	i
Cc1cccc(C)c1NC(=O)CC1SC2=NCCN2C1=O (stereo unspecified)	i	?	i	i	i	i
Cc1cccc(OCCSc2nc3ccccc3n2CC(=O)N2CCOCC2)c1C	nt	nt	nt	i	nt	nt
C[C@@H]1CCCCO[C@@H](CN(C)C(=O)Nc2ccccc2)[C@@H](C)CN([C@H](C)CO)C(=O)c2cc(N(C)C)ccc2O1	nt	nt	nt	i	i	nt
C/C(=N\NC(=S)NC1CCCCC1)c1ccccc1	i	7.94µM	i	i	i	+
CCOc1ccc(NC(=O)Cn2nc(-c3ccccc3Cl)n(CC)c2=S)cc1	i	i	i	i	i	nt
Cc1cc(C)nc(N2CCCC(C(=O)NCCc3ccc(F)cc3)C2)n1 (stereo unspecified)	i	?	i	i	i	+
O=C(N/N=C/c1cc(Cl)ccc1O)c1ccc(Br)cc1	i	?	i	i	i	i
O=C(NCc1ccc(CNC(=O)c2ccco2)cc1)c1ccco1	nt	?	i	i	i	i
O=Cc1c(Sc2ccccc2)nc2ccccn2c1=O	i	?	i	?	i	i
CCOc1cccc2sc(NC(=O)c3ccc(S(=O)(=O)N4CCCCC4)cc3)nc12	nt	nt	nt	i	nt	nt
COc1cccc(NC(=O)COC(=O)CNS(=O)(=O)c2c(F)cccc2F)c1	i	?	i	i	i	i
O=C(/C=C/c1cccs1)NC(=S)NNC(=O)Cc1cccs1	?	?	i	i	i	+
COc1ccc(C)cc1NC(=O)CN(C)S(=O)(=O)c1cnc[nH]1	i	?	i	i	i	i
CCOC(=O)c1ccccc1NC(=O)c1c(C)oc2ncnc(N3CCOCC3)c12	nt	nt	nt	i	nt	nt
Cc1ccc2c(C)cc(=S)[nH]c2c1	i	i	i	i	i	nt
Cc1cc(C)cc(N2C(=O)CSC23C(=O)N(Cc2c(F)cccc2Cl)c2ccccc23)c1 (stereo unspecified)	nt	nt	nt	i	nt	nt
COc1ccccc1C(=O)NCC(=O)OC(C)C(=O)NC(=O)NC1CCCCC1 (stereo unspecified)	i	?	i	i	i	i
O=C(CCNS(=O)(=O)c1cccs1)Nc1ccccc1F	i	?	i	i	i	i
O=C(CCN1CCN(C(c2ccccc2)c2ccccc2)CC1)N/N=C/c1ccc(O)cc1O	i	4.5µM	i	i	i	i
CSc1ccc(CCNC(=O)C(C)n2nc(C)c3sc4ccccc4c3c2=O)cc1 (stereo unspecified)	nt	nt	nt	i	nt	nt
COc1ccc(OCC(=O)Nn2c(-c3ccc(OC)cc3)nc3ccccc3c2=O)cc1	i	?	i	i	i	+
CC(=O)c1sc(NC(=O)c2cccnc2Cl)nc1C	i	i	i	i	i	nt
O=C(OCn1ncc(Cl)c(Cl)c1=O)c1ccc(F)cc1	i	i	i	nt	nt	nt
SMILES	FBPA Giardia inh	SARS PLpro yeast-1	LmPK inhibitor	Tb PYK inh	RE007 growth inh	SARS PLpro yeast-2
COc1cccc2c1Oc1ncccc1N(c1ccc(C(=O)NCc3cccc(C)c3)s1)C2	nt	nt	nt	i	nt	nt
COc1ccc(/C=C2\CN(Cc3ccccc3)C/C(=C\c3ccc(OC)cc3)C2=O)cc1	?	20µM	i	i	i	i
CCOC(=O)NNc1ccc(N(CC)CC(C)O)nn1 (stereo unspecified)	nt	nt	nt	i	nt	nt
CCN(C(=O)c1cc2c(Cl)nc3ccccc3c2s1)c1cccc(Cl)c1	nt	nt	nt	i	nt	nt
O=C(Cn1ccn(-c2ccc(F)c(F)c2)c(=O)c1=O)NCc1ccccc1	nt	nt	nt	i	nt	nt
O=C(O)c1ccccn1	nt	nt	nt	i	i	nt
COC(=O)[C@H](C)NC(=O)c1cc2c(cn1)[nH]c1ccccc12	i	i	i	i	i	nt
CCOc1ccc(C(=O)CC(=O)C(=O)NCCc2ccc(OC)c(OC)c2)cc1	i	20µM	i	i	i	?
CCN(CC)S(=O)(=O)c1ccc(N/N=C/c2cc(OC)c(OC)cc2OC)nc1	i	i	i	i	i	nt
COc1cc(/C=C/C(=O)O)ccc1OS(=O)(=O)c1cc(Br)ccc1C	nt	10µM	nt	i	i	i
